# From PubChem BioAssay
# hcDAF-12 act: H. contortus DAF-12 nuclear receptor activators, primary screen, cell-based, luminescence, HEK293, lit1-tk-luc reporter; HEK293 hcDAF-12 lit1-tk-luc reporter; 0% DMSO, 100% Δ7-dafachronic acid; activation, % at 6.8 µM; hit rate 1.4% among 370,000; AID 652067, 2013;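 active = activation above the mean of all tested compounds plus 3 SD, cut at about 5.5% in these data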;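 also: 100% = response to 3 µM Δ7-dafachronic acid high control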
# ssDAF-12 act: S. stercoralis DAF-12 nuclear receptor activators, primary screen, cell-based, luminescence, HEK293, GRIP1 co-expression, lit1-tk-luc; HEK293 ssDAF-12/GRIP1 lit1-tk-luc reporter; % of 3 µM dafachronic acid response; hit rate 1% among 370,000; activation, % at 6.8 µM;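 active = activation above the mean over all tested compounds plus 3 SD, cut at about 0.9% in these data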;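 also: 0% = DMSO-only wells and 100% = 3 µM delta7-dafachronic acid wells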
# SMARCA2 activ: SMARCA2 (BRM) function activators, primary screen, cell-based, luminescence, high throughput; MG213 cells, MMTV-luciferase reporter, dexamethasone, overnight; activation, % at 9.1 µM; hit rate 1% among 370,000; AID 652017, 2013; in the data active = activation above about 7.8%;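 also: 0% = vehicle wells and 100% = reference activator wells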
# DAX1 inh-1: DAX1 (NR0B1) inhibitors on StAR promoter, primary screen, cell-based, luminescence, SF-1 (NR5A1), full-length DAX-1. AID 652010, 2013. inhibition, % at 6.8 µM. HEK293T StAR-luciferase reporter, SF-1/DAX-1 repression relief. hit rate 1.1% among 370,000;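 active = inhibition above the mean over all tested compounds plus 3 SD, cut at about 3.6% in these data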;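 also: 0% = DAX-1 cells with DMSO and 100% = cells lacking DAX-1 with DMSO; higher inhibition means more luminescence from relief of DAX-1 repression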
# DAX1 inh-2: DAX1 (NR0B1) inhibitors, primary screen, cell-based, HEK293, Gal4-DAX1, luciferase luminescence. Nuclear receptor subfamily 0 group B member 1 (Homo sapiens), P51843. HEK293 Gal4-DAX1 luciferase reporter. inhibition, % at 6.75 µM. hit rate 0.99% among 340,000;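 active = inhibition above the mean over all tested compounds plus 3 SD, cut at about 4.2% in these data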;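 also: 0% = DAX1-transfected cells with DMSO and 100% = empty-vector control cells with DMSO; inhibition shows as a rise in luminescence from relieved DAX1 repression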
# hgDAF-12 ag: H. glycines DAF-12 receptor agonists, primary screen, cell-based, luminescence, HEK293, GAL4 fusion, UAS-luciferase. Nuclear hormone receptor DAF-12 (Heterodera glycines), GAL4 fusion. HEK293 GAL4-hgDAF12 UAS-luciferase reporter, agonist luminescence; normalized to butyrate control. activation, % at 6.8 µM. hit rate 1.8% among 370,000;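 active = activation above a cutoff set at the mean of all screened compounds plus 3 SD, cut at about 10% in these data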;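 also: 0% = DMSO wells and 100% = sodium butyrate wells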
# hgDAF12 conf: H. glycines DAF-12 receptor agonists, confirmation, cell-based, luminescence, HEK293, GAL4-LBD fusion; shares compounds with hgDAF-12 ag; HEK293 GAL4-hgDAF12 luciferase reporter, agonist mode; percent of butyrate response; activation, % at 6.8 µM; hit rate 80% among 3,300; AID 743050, 2013;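 active = mean activation over triplicate wells above the hit cutoff derived from the earlier primary screen, cut at about 11% in these data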;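 also: 0% = DMSO low control and 100% = 2 mM sodium butyrate high control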
# LXRb DAF12 ctr: LXR agonists, Gal4 luciferase reporter, confirmation, counter-screen for hgDAF-12 agonist project, cell-based, luminescence, HEK293, H. glycines campaign; 3,300 tested, under 10 active; shares compounds with hgDAF-12 ag; activation, % at 6.8 µM; 24 h;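 active = mean activation of the triplicate above a set limit carried over from the primary screen, none filed active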
# Target sequence (P55055 whole entry, looked up, the tested form may be a part): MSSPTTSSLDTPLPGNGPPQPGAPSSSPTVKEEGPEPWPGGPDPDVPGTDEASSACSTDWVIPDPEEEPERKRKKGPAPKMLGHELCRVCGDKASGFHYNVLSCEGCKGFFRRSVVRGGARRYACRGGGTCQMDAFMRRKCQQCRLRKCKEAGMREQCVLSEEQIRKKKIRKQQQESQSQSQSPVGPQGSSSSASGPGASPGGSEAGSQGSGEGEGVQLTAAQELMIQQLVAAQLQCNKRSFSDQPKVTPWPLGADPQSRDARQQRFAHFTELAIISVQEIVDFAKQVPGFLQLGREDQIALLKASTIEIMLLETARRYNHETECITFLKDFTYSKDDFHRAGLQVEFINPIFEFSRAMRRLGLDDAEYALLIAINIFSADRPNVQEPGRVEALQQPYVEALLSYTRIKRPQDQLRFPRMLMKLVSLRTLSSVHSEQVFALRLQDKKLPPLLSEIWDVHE
# Active calls of the source: *; . = not tested or not shown. Only some compounds are listed: those with a hit (about 4.8% of all), similar ones and a draw of the others.
SMILES,hcDAF-12 act,ssDAF-12 act,SMARCA2 activ,DAX1 inh-1,DAX1 inh-2,hgDAF-12 ag,hgDAF12 conf,LXRb DAF12 ctr
CC(C)(C)C(=O)c1cnc(Nc2ccccc2Cl)s1,4,0,5,2,4,13*,16*,1
O=C(Nc1ccccc1)OCCCc1ccccc1,0,-1,6,1,1,16*,12*,0
COc1ccc(OCCC(=O)OCC(=O)NCCc2ccccc2)cc1,-1,-2,3,-1,0,3,.,.
O=C(Nc1ccc(SC(F)F)cc1)c1ccc(F)cc1,3,0,1,3,2,14*,14*,1
FC(F)(F)c1cnc(-c2cnc(-c3ccccn3)nc2)c(Cl)c1,1,0,2,4.4*,-1,17*,14*,1
CCCC(NC(=O)C(C)N1CCN(S(=O)(=O)c2ccccc2)CC1)c1ccccc1 (stereo not given),-2,-1,-2,-2,-2,-1,.,.
Clc1ccc(Cc2noc(-c3cccs3)n2)cc1,1,-1,1,1,1,19*,9,0
CCOC(=O)C1CCCN(C(=O)c2ccc3nc(-c4cccc(OC)c4)oc3c2)C1 (stereo not given),3,0,2,-4,-2,14*,12*,1
CCOc1cc(/C=N/NC(=O)N/N=C/c2ccc(O)c(OCC)c2)ccc1O,5,1.1*,-1,-1,.,14*,16*,1
Oc1ccc(-c2cn3ccccc3n2)cc1,4,1,6,2,2,13*,15*,1
Cc1ccc(NC(=O)c2noc3c2CCC3)cc1C,5,1,1,4.2*,4,19*,19*,1
CSc1nc(-c2ccc(N(C)C)cc2)c(C#N)c(=O)n1C,2,0,2,2,1,14*,6,0
Cn1c(Cn2c(=O)sc3ccccc32)nnc1SCC(=O)NC1CCCCC1,.,.,.,.,2,.,.,.
O=[N+]([O-])c1ccc(/C=N\N2CCN(c3ccc(Cl)cc3)CC2)cc1,0,-1,-1,0,0,-1,.,.
COCCCn1cc(CN2CC(N3CCN(Cc4ccccc4F)CC3)CS2(=O)=O)nn1 (stereo not given),-1,-1,-5,1,.,6,.,.
O=C(CSc1nc(=O)n(CCCN2CCOCC2)c2c1CCCC2)Nc1ccc(Cl)cc1,0,-1,0,0,2,-1,.,.
O=C(NCc1ccco1)/C(=C/C=C/c1ccccc1)NC(=O)c1ccco1,-2,-2,0,0,2,-3,.,.
CCOC(=O)c1c(NC(=S)N2CCOCC2)sc(C)c1C,-2,-1,-1,0,2,1,.,.
COCCn1c(SCC(=O)NCCCN2CCCC2=O)nc2ccccc2c1=O,0,-1,3,0,0,0,.,.
Fc1cccc(Cl)c1-c1nnc2ccc(C(F)(F)F)cn12,0,-1,-1,0,0,0,.,.
N/C(=N\OC(=O)Cc1ccccc1)c1ccccc1Cl,4,0,5,2,-1,14*,6,0
COc1ccc(Nc2ncnc3c2c(C)c(C)n3CCO)cc1,3,1,3,4,3,16*,17*,1
O=S1(=O)N[C@H](Cc2ccccc2)COc2cc(N3CCN(Cc4ccccc4F)CC3)ccc21,-1,-1,-4,0,.,5,.,.
CCNC(=O)C1(C)CCCN(CC(=O)c2ccccc2OC)C1 (stereo not given),-1,-1,5,0,.,0,.,.
Cc1cc(NC(=O)c2cc(C3CC3)on2)no1,0,0,0,3,1,15*,7,0
SMILES,hcDAF-12 act,ssDAF-12 act,SMARCA2 activ,DAX1 inh-1,DAX1 inh-2,hgDAF-12 ag,hgDAF12 conf,LXRb DAF12 ctr
O=C(Nc1ccccc1C(F)(F)F)c1cc(-c2cccc(O)c2)on1,-1,-1,1,1,1,4,.,.
COc1ccccc1OCCCC(=O)Nc1nccs1,2,0,2,4.5*,3,14*,11*,0
CC(=O)Nc1ccc(NC(=O)Cc2ccc(S(=O)(=O)N3CCCCC3)cc2)cc1,-1,0,-1,2,0,0,.,.
COc1ccc(NC(=O)c2cc3ccccc3[nH]2)cc1,2,0,2,2,6.1*,17*,13*,1
COCCN1C(=O)CSCC1(C)C(=O)NCc1ccccc1 (stereo not given),0,0,-3,1,.,-2,.,.
Cc1ccc(-c2nc(-c3ccncc3)no2)cc1C,2,0,6,2,4,18*,19*,1
CCCn1ncc2c(Nc3ccc(C)c(C)c3)ncnc21,6.5*,0,0,1,0,13*,7,1
O=C(Nc1ccc(CN2CCOCC2)cc1)c1cccc(F)c1,0,0,7,3,3,15*,14*,0
CCOC(=O)C1(Cc2cccc(Cl)c2)CCCN(C(=O)c2cc(C)[nH]n2)C1 (stereo not given),-1,0,3,0,0,-3,.,.
COc1ccc(CCn2ccc(O)c(Cc3c(F)cccc3Cl)c2=O)cc1OC,-2,-1,-2,-1,0,0,.,.
C=CCN1C(=S)CC(c2ccccc2)=Nc2ccccc21,0,-1,-1,0,-1,14*,0,0
CC(Cc1ccco1)NC(=O)c1ccc(C(F)(F)F)cc1 (stereo not given),5,1.0*,3,2,-1,14*,16*,1
COc1ccc(-c2nnc(SCC(=O)c3ccc[nH]3)o2)cc1,5,1,5,3,0,14*,15*,1
